Screening results as filed in PubChem.
In the library only some 6.7% were active in any assay of this set; here they are far more common.
C diff HTS = C. difficile growth inhibition | growth activity, negative = inhibition, % at 16 µg/mL (by protocol) | AID 1259249 | Clostridium difficile clinical isolate growth, OD600, 24 h; stronger effect = lower value | 0.25% of 86,000 active;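 active means mean growth activity at or below -80% and every replicate also at or below -80%; inconclusive means mean at or below -80% but some replicate above -80%; inactive means mean growth activity above -80%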
Pf Dd2 inh = blocks growth of Plasmodium falciparum Dd2 parasites | P. falciparum Dd2 growth, SYBR Green, 72 h; stronger effect = lower value | activity change, % at 10 µM | 2.3% of 94,000 active; in the data active means activity change below about -80%; inconclusive means no clear call, values can overlap the other calls
T cruzi growth-1 = T. cruzi proliferation inhibition; inhibition, % at 8.34 µM; 5.9% of 77,000 active; T. cruzi beta-gal in NIH3T3, GalScreen luminescence, 90 h;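 active means mean inhibition above about 93%, with at least 55% of replicates each passing it, limit read from the data, passing the limit was not always enough; inconclusive means only one of those two conditions holds; inactive means neither condition holds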
T cruzi growth-2 = inhibitors of T. cruzi proliferation; shares compounds with T cruzi growth-1; T. cruzi beta-gal in NIH3T3, GalScreen luminescence, 90 h; inhibition, % at 8.35 µM; 72% of 5,600 active; AID 651739;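 active means mean replicate inhibition above about 95% and at least 55% of replicates individually reaching it, limit read from the data; inconclusive means only one of the two criteria is met; inactive means neither criterion is met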
T cruzi growth-3 = Trypanosoma cruzi proliferation inhibition. shares compounds with T cruzi growth-1. T. cruzi beta-gal in NIH3T3, GalScreen luminescence, 90 h. inhibition, % at 2.09 µM. 21% of 5,600 active;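 active means mean inhibition above about 95%, with at least 55% of replicates also reaching it, limit read from the data; inconclusive means meets just one of the two conditions; inactive means meets neither condition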
3T3 cytotox = kills mouse NIH/3T3 fibroblasts | shares compounds with T cruzi growth-1 | AID 651742 | NIH/3T3 viability, CellTiter-Glo ATP luminescence, 90 h | 14% of 5,600 active | cytotoxicity (signal decrease), % at 8.35 µM;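 active means mean signal decrease across replicates above about 35% based on untreated-well scatter, with enough replicates individually passing, limit read from the data; inconclusive means no rule stated though some were filed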
NIH3T3 tox 2 = cytotoxicity in mouse NIH/3T3 fibroblasts | shares compounds with T cruzi growth-1 | NIH/3T3 viability, CellTiter-Glo ATP luminescence, 90 h | inhibition, % at 24.9 µM | 56% of 5,600 active | AID 651744;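 active means mean loss of cell viability signal at or above a set limit, and enough replicates individually reaching it; inconclusive means meets only the mean limit or only the replicate share; inactive means meets neither condition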
Of the large screens only hits and unclear results are named; the others gave an inactive call (follow-up assays come after a bar, where shown).

C[C@@H]1CN([C@H](C)CO)S(=O)(=O)c2ccc(C3=CCCC3)cc2O[C@@H]1CN(C)Cc1ccccc1F	T cruzi growth-1 103.2 | T cruzi growth-2 99.4 | T cruzi growth-3 105.3 | 3T3 cytotox inactive | NIH3T3 tox 2 106.9
COc1cccc(S(=O)(=O)N[C@@H]2CC[C@@H](CCn3cc(-c4ccccn4)nn3)O[C@@H]2CO)c1	T cruzi growth-1 108 | T cruzi growth-2 inactive | T cruzi growth-3 inactive | 3T3 cytotox inactive | NIH3T3 tox 2 inactive
CCCNC(=O)N(C)C[C@H]1Oc2ncc(Br)cc2C(=O)N([C@H](C)CO)C[C@@H]1C	none (no result: T cruzi growth-1)
CC(=O)N1CCCCN2[C@@H](CO)[C@H](c3ccc(-c4ccccc4)cc3)[C@@H]2C1	T cruzi growth-1 104 | T cruzi growth-2 inactive | T cruzi growth-3 inactive | 3T3 cytotox inactive | NIH3T3 tox 2 42
CO[C@H]1CN(C)C(=O)c2cc(NC(=O)NC(C)C)ccc2OC[C@H](C)N(Cc2ccc(-c3ccccn3)cc2)C[C@H]1C	none (no result: C diff HTS)
C[C@@H]1CN([C@H](C)CO)C(=O)c2cc(-c3cccnc3)cnc2O[C@H]1CN(C)Cc1ccc(Oc2ccccc2)cc1	none
O=C(Nc1ccc(F)cc1)N1CCCCN2[C@H](C1)[C@H](c1ccc(C#Cc3ccccc3)cc1)[C@@H]2CO	Pf Dd2 inh -89.4, T cruzi growth-1 123.3 | T cruzi growth-2 102.5 | T cruzi growth-3 inactive | 3T3 cytotox inactive | NIH3T3 tox 2 76.4
Cc1ccccc1-c1cnc2c(c1)C(=O)N([C@@H](C)CO)C[C@@H](C)[C@H](CN(C)Cc1cccnc1)O2	none
C[C@@H]1CCCCO[C@H](CN(C)S(=O)(=O)c2ccc(Cl)cc2)[C@H](C)CN([C@@H](C)CO)C(=O)c2cc(NS(=O)(=O)c3ccc(F)cc3)ccc2O1	none
O=C(C[C@@H]1CC[C@@H]2[C@H](COC[C@@H](O)CN2S(=O)(=O)c2ccccc2)O1)Nc1ccc(-c2ccccc2)cc1	T cruzi growth-1 104 (no result: C diff HTS) | T cruzi growth-2 117 | T cruzi growth-3 inactive | 3T3 cytotox inactive | NIH3T3 tox 2 inactive
CCC(=O)N1[C@H](CO)[C@@H]2c3ccccc3N(C(=O)c3ccc4c(c3)OCO4)C[C@@H]21	none
C[C@H](CO)N1C[C@H](C)[C@H](CN(C)Cc2ccc(F)cc2)Oc2cc(C#Cc3ccccn3)ccc2S1(=O)=O	T cruzi growth-1 123.9 | T cruzi growth-2 109.1 | T cruzi growth-3 inactive | 3T3 cytotox inactive | NIH3T3 tox 2 inactive
O=C(Nc1ccc(F)cc1)N1CCCCN2[C@H](CO)[C@H](c3ccc(C#Cc4ccccn4)cc3)[C@H]2C1	none
COc1cccc(C(=O)N2C[C@H]3[C@@H](c4ccccc42)[C@@H](CO)N3C(=O)NC(C)C)c1	none
CC(=O)N1CCCCN2[C@H](CO)[C@H](c3ccc(-c4ccccc4)cc3)[C@H]2C1	none
O=C(C[C@@H]1C[C@@H]2c3cc(NS(=O)(=O)c4ccc(F)cc4)ccc3O[C@@H]2[C@@H](CO)O1)N1CCc2ccccc2C1	T cruzi growth-1 115 | T cruzi growth-2 100 | T cruzi growth-3 inactive | 3T3 cytotox inactive | NIH3T3 tox 2 inactive
COc1ccc2c3c([nH]c2c1)[C@H](CO)N(C(=O)CN1CCOCC1)CC31CCN(C)CC1	none (no result: T cruzi growth-1)
C[C@@H]1CN([C@@H](C)CO)S(=O)(=O)c2ccc(-c3cccc(C(=O)N(C)C)c3)cc2O[C@@H]1CN(C)Cc1ccc2c(c1)OCO2	none (no result: T cruzi growth-1)
C[C@H](CO)N1C[C@H](C)[C@@H](CN(C)Cc2ccc(Cl)c(Cl)c2)OCCCC[C@H](C)Oc2ccc(NC(=O)CCC(F)(F)F)cc2C1=O	none
N#C[C@H]1[C@@H](c2ccccc2)[C@H](CO)N1S(=O)(=O)c1cccc(F)c1	none
COc1ccc(NC(=O)Nc2ccc3c(c2)CC(=O)N([C@@H](C)CO)C[C@@H](C)[C@@H](CN(C)CC2CCCCC2)O3)cc1	none
C[C@H]1CN([C@@H](C)CO)C(=O)c2ccccc2-c2ccccc2CO[C@H]1CN(C)C(=O)Nc1ccnc(N2CCOCC2)c1	T cruzi growth-1 105.5 | T cruzi growth-2 101.3 | T cruzi growth-3 inactive | 3T3 cytotox inactive | NIH3T3 tox 2 33.4
